Cycloheximide cs – Cycloheximide Counterscreen for Small Molecule Inhibitors of Shiga Toxin; cell reporter, cycloheximide protein synthesis inhibition counterscreen; max response, %; actives 12% (n = 300,000); in the data active means max response mostly above about 13%, no sharp cut-off; inactive means mostly below about 14%; further: read at 38.3 µM for the half of the compounds with a filed dose; 0% is about no effect
Sm TGR block – qHTS Assay for the Inhibitors of Schistosoma Mansoni Peroxiredoxins; Potency, µM (series often up to 114 µM), for inactives: at the highest dose activity change, negative = inhibition, hits mostly inhibitors; actives 3% (n = 360,000); Schistosoma mansoni thioredoxin glutathione reductase (TGR), Q962Y6; purified TGR, DTNB reduction, TNB absorbance 405 nm; active means well fitted inhibition curve with a large enough effect; inconclusive means small, poorly fitted or top-dose-only effect; inactive means no such curve, though single readings can be large or run the other way; further: potency means the concentration at half of the fitted maximal effect; on the % scale 0 is the no-effect control and ±100 the full control effect; nearly all actives have a fitted effect of over 60% in size
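Kinetic colorimetric format: TGR-catalysed, NADPH-driven DTNB reduction monitored via TNB absorbance. Enzyme dispensed at 20 nM; compound exposure 15 min at room temperature before reaction start.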
FMDV antiviral – High Throughput Screening for Foot and Mouth Disease Virus Antivirals. FMDV antiviral cell-based qHTS. Potency, µM (highest dose often 57.9 µM), without a hit: at the highest dose activity change, negative = inhibition, hits mostly inhibitors. actives 1.2% (n = 410,000). AID 1159524, 2015; calls by dose curve; tested in HEK293T cells; further: read-out not given here; potency means the concentration at half of the fitted maximal effect; on the % scale 0 is the no-effect control and ±100 the full control effect; nearly all actives have a fitted effect of over 45% in size
Shiga toxin inh – A qHTS for Small Molecule Inhibitors of Shiga Toxin. Vero cells, Shiga toxin protein synthesis inhibition reporter. inhibition, % at 38.7 µM. actives 9.2% (n = 290,000); in the data active means inhibition mostly above about 28%, no sharp cut-off; inactive means mostly below about 43%; further: 0% is about no effect
Active calls of the source: *; i = inactive; u = inconclusive; x = no result given; ! = a repeat was not active. This is a sample that favours compounds with a hit; in the whole collection about 12% have one here.

SMILES	Cycloheximide cs	Sm TGR block	FMDV antiviral	Shiga toxin inh
O=C(Oc1cccc(-n2cnnn2)c1)c1ccco1	-1.2	5.1%	-2.5%	6.1
c1ccc(CCc2nc(-c3ccccc3)no2)cc1	34.5*	-16.8%	58.1%	128.6*
Cc1cc(O)c2c(C)c(CC(=O)NCc3ccccc3Cl)c(=O)oc2c1	x	-0.2%	1.6%	x
COc1ccc(CCNC(=O)Nc2ccccc2[N+](=O)[O-])cc1	36.6*	x	37.9%	67.4*
N#Cc1cn(CCCOc2ccccc2)c2ccccc12	16.6*	7.1%	-4.0%	25.4
COc1ccc(C(CNC(=O)c2ccco2)N2CCOCC2)cc1 (stereo not given)	x	-4.5%	20.1%	x
Cn1c(C(=O)N2CCCc3ccccc32)cc2sccc21	25.5*	4.4%	-2.0%	31.9
Cc1cccc(C)c1NC(=O)c1ccc2nc(CCc3ccccc3)oc2c1	x	1.8%	u	x
O=C(CN1CCCCCC1)Nc1ccc(Br)cn1	14.9*	u	8.7%	25.7
COC(=O)c1cc(NC(=O)C2COc3ccccc3O2)ccc1Cl (stereo not given)	20.5*	-7.9%	1.6%	53.3*
Cc1sc2nc(CN3CCCC3)nc(N3CCN(S(=O)(=O)c4cccs4)CC3)c2c1C	-11.0	4.0%	-6.8%	-20.7
COc1cccc2c(=O)c3ccccc3oc12	54.7*!	7.8%	60.9%	66.8*
Cn1cccc1C(=O)OCC(=O)Nc1ccc2c(c1)OCO2	32.9*	9.6%	33.8%	64.4*
O=C(O)c1cccc(NS(=O)(=O)c2ccc3c(c2)OCCCO3)c1	-1.7	1.5%	6.9%	-14.1
CCCc1ccc(-c2cc(C(=O)N3CCN(c4ccccn4)CC3)c3ccccc3n2)cc1	48.8*	-21.9%	u	31.5
Cc1c(O)ccc(C(=O)COc2ccc(F)cc2)c1O	37.7*	4.3%	-22.7%	i
COc1ccc(-c2cc3ccccc3c(=O)o2)cc1	x	x	-4.0%	x
COc1ccc(Cl)cc1N(CC(=O)Nc1ccc2c(c1)OCCO2)S(C)(=O)=O	15.2*	0.0%	-10.9%	56.8
O=C(CCc1ccccc1)NC1CC(=O)N(c2cccc(F)c2)C1 (stereo not given)	x	9.3%	-14.0%	x
Cc1ccc(NC(=O)c2cc(=O)[nH]c3ccccc23)cc1	-3.6	5.2%	-11.6%	-7.3
O=c1c(-c2cc(F)cc(F)c2)nc2cnc(N3CCNCC3)nc2n1Cc1ccc(F)cc1	x	x	-3.8%	x
Nc1ccc2nc3c(=O)n(C4CCCCC4)c(=O)[nH]c3nc2c1	39.9*	0.0%	42.7%	77.9*
O=C(O)c1cc(C(=O)O)cc(-c2ccc(/C=c3/sc4nc5ccccc5n4c3=O)o2)c1	-1.9	-25.4%	-4.5%	22.6
Cc1cc(C(=O)Nc2cccc(-c3nc(CNC(=O)c4ccccc4C(F)(F)F)c(C)o3)c2)c(C)o1	x	x	27.8%	x
O=C(N/N=C1/CC2C=CCC12)c1ccco1 (stereo not given)	72.4*	5.2%	0.0%	81.0*
SMILES	Cycloheximide cs	Sm TGR block	FMDV antiviral	Shiga toxin inh
Oc1c(Br)cc(Br)cc1CNc1cnc2ccccc2c1	7.0	12.6µM*	-18.5%	-4.9
Cc1ccc(Nc2nc(N)nc(N)c2S(=O)(=O)c2ccccc2)cc1	x	-1.3%	-13.2%	x
O=C(OCCN1CCCCC1)c1ccccc1Cl	29.2*	2.0%	0.0%	37.3
CC(=O)c1cccc(OCc2cc(C(=O)N(C)CCC3CCOCC3)no2)c1	41.5*	2.24µM*	22.7%	68.1*
N#C/C(=C/c1ccc(N2CCCCC2)o1)C(=O)Nc1ccc2ccccc2c1	39.8*	u	-2.7%	87.6*
O=C(N/N=C/c1cn(-c2ccccc2)nc1-c1cc2ccccc2o1)c1c[nH]c2ccccc12	44.9*	x	9.0%	133.5*
COc1cc(/C=N\NS(=O)(=O)c2ccccc2)cc(OC)c1OC	0.3	3.5%	0.1%	x
O=C(O)c1ccc(NC(=O)c2cc3ccccc3o2)cc1	21.3*	-4.0%	54.6%	46.8
CC(=O)c1cccc(N(CC(=O)N2CCCC2)S(C)(=O)=O)c1	8.6	44.7µM*	10.9%	-4.8
CC1CCN(S(=O)(=O)c2ccc3c(c2)N(CC(=O)NC(C)(C)C)C(=O)CS3)CC1	x	-14.6%	3.6%	x
Cc1ccc(SC(=O)c2c(C)noc2-c2cc(C)on2)cc1	-1.7	7.94µM*	u	1.9
O=S(=O)(NCc1csc(-c2ccccc2)n1)c1ccccc1	x	-17.3%	7.2%	x
CCN(CC)c1ccc(NC(=S)NC(=O)c2cccs2)cc1	46.2*	8.91µM*	6.0%	87.6*
CN1CCN(Cc2c(O)ccc3cc(Br)ccc23)CC1	0.6	3.55µM*	0.0%	1.8
O=S(=O)(Nc1cccc(-c2ccc(N3CCOCC3)nn2)c1)c1ccccc1C(F)(F)F	x	-8.6%	44.0%	x
O=S(=O)(Nc1ccc(-c2cn3ccsc3n2)cc1)c1ccc2c(c1)OCCO2	12.2	10.8%	70.9%	68.9*
O=C(O)/C=C/C(=O)c1ccc2c(c1)CCc1ccccc1-2	x	0.562µM*	u	x
O=C1/C(=C/c2ccncc2)CCc2ccccc21	34.3*	-31.0%	u	55.6*
COc1ccc(NC(=O)Nc2cccnc2)cc1	22.7*	2.4%	48.2%	43.7*
CN(C)CCN(C(=O)c1ccc2ccccc2c1)c1nc2cc3c(cc2s1)OCCO3	39.1*	-19.8%	13.1%	81.9*
O=C(/C=C/c1cccs1)N1CCc2ccccc21	27.1*	-4.0%	-63.3%	-4.2
Cc1ccc2c(c1)c(=O)c1c3n2CCN(C(=O)CCl)C3CC1 (stereo not given)	-1.4	3.16µM*	-13.6%	26.2
CCC1CCc2sc(C(=O)N3CCCN(C)CC3)cc2C1 (stereo not given)	23.0*	u	3.8%	18.8
O=C(Nc1cccc(OCc2cc(=O)n3ccccc3n2)c1)c1ccccc1Br	x	4.1%	12.5%	x
COc1cc(CN2CC(=O)N(c3cccc(Cl)c3C)C2=S)cc(OC)c1OC	-4.4	3.8%	u	-9.8
SMILES	Cycloheximide cs	Sm TGR block	FMDV antiviral	Shiga toxin inh
Cc1ccccc1C1(CC(=O)N2CCOCC2)CC(=O)N(Cc2cccnc2)C1=O (stereo not given)	x	x	-12.6%	x
Cc1cccc(NS(=O)(=O)c2ccc3c(c2)OCC(C(=O)N2CCCC2)O3)c1C (stereo not given)	x	0.7%	-3.4%	x
COc1ccc(N2CC(NC(=O)C(c3ccccc3)c3ccccc3)CC2=O)cc1 (stereo not given)	x	u	-17.7%	x
CCN(CCCCO)c1nc(C)nc2c1c(C)c(C)n2-c1c(C)cc(C)cc1C	-7.9	x	x	-9.9
Cc1ccc2c(Cl)cc(Cl)c(OCC(=O)N3CCCC3)c2n1	35.3*	39.8µM*	-10.6%	66.7*
Cc1ccc(C(=O)Nc2ccc3c(c2)n(C)c(=O)c(=O)n3C)cc1	x	3.4%	-15.4%	x
Cn1cccc1/C=C1\SC(=S)N(Nc2ccccc2)C1=O	37.1*	-4.0%	56.7%	50.8*
CC(=O)Nc1ccc(N2CCN(Cc3ccccc3)CC2)cc1	-6.3	5.7%	-8.5%	-3.8
CCc1cc(=O)oc2c(CN3CCN(C)CC3)c(O)ccc12	-4.4	6.1%	-4.1%	-11.4
COc1cccc(NC(=O)c2c(F)cccc2F)c1	x	4.9%	56.7%	x
CCCC(=O)NC(c1ccco1)c1cc([N+](=O)[O-])c2cccnc2c1O (stereo not given)	9.8	28.2µM*	-29.7%	-6.7
